Assay outcomes from PubChem BioAssay.
Compounds with a hit are over-represented: about 2.4% of the library has one in this group of screens.
AmpC det inh = inhibitors of E. coli AmpC beta-lactamase with detergent; AID 584; Potency, µM (titrated, usually from 28.7 µM); P00811; purified AmpC, nitrocefin hydrolysis with detergent; 71,000 compounds, 0.09% hits; active = well fitted curve in the direction sought with a large enough effect; inconclusive = small, poorly fitted or top-dose-only effect
Target sequence (P00811 whole entry, looked up): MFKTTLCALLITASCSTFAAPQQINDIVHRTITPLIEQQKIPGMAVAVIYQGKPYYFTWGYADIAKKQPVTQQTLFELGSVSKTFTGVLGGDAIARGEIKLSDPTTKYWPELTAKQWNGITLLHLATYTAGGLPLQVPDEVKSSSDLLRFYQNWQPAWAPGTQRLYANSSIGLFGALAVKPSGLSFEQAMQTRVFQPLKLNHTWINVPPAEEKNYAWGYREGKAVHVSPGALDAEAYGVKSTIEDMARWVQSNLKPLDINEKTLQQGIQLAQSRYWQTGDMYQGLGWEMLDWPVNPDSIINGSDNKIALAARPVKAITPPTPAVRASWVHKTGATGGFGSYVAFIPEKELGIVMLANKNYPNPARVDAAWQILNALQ
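E. coli AmpC (5.3 nM) in 20 mM phosphate pH 7.0 with 0.01% Triton X-100, preincubated 15 min RT with compound; nitrocefin (2 uL of 800 uM stock) hydrolysis followed by 480 nm absorbance every 20 s over 4 min.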
Anthrax LT inh = blocks cellular internalization of anthrax lethal toxin | Cells, anthrax lethal toxin internalization, FRET ratio (460/530) | Potency, µM (titrated, usually from 40 µM), actives largely listed as inhibitors | 70,000 compounds, 0.67% hits; note: nearly all actives have a fitted effect of over 50% in size
Prx2 Sm inh = Schistosoma mansoni Prx2 inhibition. S. mansoni Prx2 activity coupled to TGR/GSH (TGR is thioredoxin glutathione reductase), NADPH fluorescence loss, qHTS. Potency, µM. 65,000 compounds, 0.07% hits. AID 448
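Prx2 activity was followed as the loss of NADPH fluorescence (ex 365/em 450 nm), read every 30 sec for 8 min after H2O2 start. The enzyme mix (50 nM Prx2, 25 nM TGR, GSH, NADPH; pH 7.4 phosphate buffer) was incubated with compound for 15 min at room temperature first.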
AmpC nodet inh = AmpC beta-lactamase inhibition, detergent-free assay; 71,000 compounds, 1.8% hits; Potency, µM (top dose mostly 28.7 µM); AID 585; AmpC nitrocefin hydrolysis, absorbance 480 nm, no detergent; P00811
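Enzyme, pH 7.0 phosphate. Compound titrations were pre-incubated with AmpC for 15 min at room temperature before nitrocefin (stock 800 uM) addition; product formation was recorded at 480 nm every 20 s for 4 min.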
Large screens that a line does not name were inactive; [ ] = remark or other dose. Unless noted, calls come from the whole dose curve.

COc1ccc(S(=O)(=O)Cc2ccc(C(=O)NCc3ccco3)o2)cc1	AmpC nodet inh 4µM[single pt active]
CCOC(=O)C1CCN(c2c(N3CCCC(C(=O)OCC)C3)c(=O)c2=O)CC1 (configuration not stated)	Anthrax LT inh inconclusive
O=C(Cn1nc(Cc2cccnc2)c2ccccc2c1=O)NCCCN1CCCC1=O	none
O=C1CCc2cc(S(=O)(=O)N3CCCC3C(=O)N3CCN(c4ccccc4)CC3)ccc2N1 (configuration not stated)	AmpC nodet inh 4µM[single pt active]
CCC(C)NC(=O)c1ccc(CS(=O)(=O)c2ccc(OC)cc2)o1 (configuration not stated)	AmpC nodet inh 3.98µM[single pt active]
CCCS(=O)(=O)N1CCC(C(=O)N2CCN(Cc3ccccc3)CC2)CC1	none
O=C(c1ccco1)N1CCN(c2ncnc3c2cnn3-c2ccccc2)CC1	none (no result: Anthrax LT inh)
COc1ccc(C(=O)N2CCC[C@@]3(CCN(C)C3)C2)cc1	none
O=C(O)[C@@H]1[C@@H](C(=O)NCc2ccncc2)[C@@H]2C=C[C@@H]1O2	Anthrax LT inh inconclusive
COc1cc(NS(=O)(=O)c2ccc(NC(=O)COc3ccccc3C)cc2)nc(OC)n1	AmpC nodet inh 13µM[single pt active]
COc1ccc(S(=O)(=O)Cc2ccc(C(=O)NCc3cccs3)o2)cc1	AmpC nodet inh 4µM[single pt active]
Cc1cccc(C(=O)O)c1C[C@H]1NCC[C@H]2c3ccccc3N[C@@H]12	none
COc1cccc(Cn2nnc(C(=O)Nc3ccc(C)cc3)c2N)c1	AmpC nodet inh 3.98µM[single pt active]
CSc1nc(-c2ccco2)nn1C(=O)c1ccco1	AmpC nodet inh 2.5µM[single pt active]
COc1ccc(C)cc1NC(=O)c1nnn(Cc2cc(C)ccc2C)c1N	AmpC nodet inh 3.98µM[single pt active] (no result: Prx2 Sm inh)
COc1ccccc1NC(=O)NCCCN1CCN(c2cccc(Cl)c2)CC1	Anthrax LT inh inconclusive, AmpC nodet inh 4µM[single pt active]
O=C(CN1CCC(n2nnc3cc(F)ccc32)CC1)NC1CC1	none
CCCC(c1cc(C(C)(C)C)c(O)cc1C)c1cc(C(C)(C)C)c(O)cc1C	Anthrax LT inh inconclusive, AmpC nodet inh 3.98µM[single pt active]
CCN1CCN(CCC(=O)Nc2ccccc2OC)CC1	none
O=C(NCc1ccc2c(c1)OCO2)c1cc2c(s1)CSC2	AmpC nodet inh 12.6µM[single pt active]
COc1ccc(Cn2c(=O)[nH]c3cc(C(=O)NCCCN4CCCCC4)ccc3c2=O)cc1	none
N=C1[C@@H](O)[C@]2(I)c3ccccc3N3C(=N)[C@H](O)[C@@H]4c5ccccc5N1[C@@H]4[C@@H]32	none
O=C(Cn1ncc2c(=O)oc3ccccc3c21)N1CCc2ccccc2C1	AmpC nodet inh 4µM[single pt active]
COc1ccccc1N1CCN(c2cc(=O)n(-c3ccc(Br)cc3)c(=O)[nH]2)CC1	AmpC nodet inh 16µM[single pt active]
N[C@H](Cc1ccc(F)cc1)C(=O)O	none
CCOP(=S)(OCC)Oc1ccc([N+](=O)[O-])cc1	none (no result: Prx2 Sm inh)
Cn1c(=O)oc2cc(S(=O)(=O)N3CCCC(C(=O)N4CCn5c4nc4ccccc45)C3)ccc21 (configuration not stated)	AmpC nodet inh 4µM[single pt active]
Cc1cc(NS(=O)(=O)c2ccc(NC(=O)COc3ccccc3C(C)C)cc2)no1	AmpC nodet inh 4µM[single pt active]
COc1ccc(S(=O)(=O)n2nc(-c3cc(OC)c(OC)c(OC)c3)cc2N)cc1OC	none
O=c1c(CCc2ccccc2)nc2cnc(N3CCNCC3)nc2n1CCc1ccccc1	Anthrax LT inh inconclusive
Cc1cc(NC(=O)C2CCCN(S(=O)(=O)c3c(C)noc3C)C2)n[nH]1 (configuration not stated)	Anthrax LT inh inconclusive, AmpC nodet inh 4µM[single pt active]
COc1cccc(CNC(=O)c2nnn(CC(=O)Nc3ccc(C)c(C)c3)c2N)c1	none
COc1ccc(-c2cc(CCCC(=O)NCc3ccccn3)no2)cc1	AmpC nodet inh 3.16µM[single pt active]
COc1ccc(Cn2c(=O)[nH]c3cc(C(=O)NCc4ccc5c(c4)OCO5)ccc3c2=O)cc1	AmpC nodet inh 12.6µM[single pt active]
Cn1c(=O)oc2cc(S(=O)(=O)N3CCCC(C(=O)N4CCc5ccccc5C4)C3)ccc21 (configuration not stated)	Anthrax LT inh inconclusive
CC1CCC2C(=O)N3C(CCC(C)[C@H]3c3cccc(N4CCCC4=O)c3)C(=O)N2C1c1cccc(N2CCCC2=O)c1 (some centres not stated)	none (no result: AmpC det inh, Prx2 Sm inh, AmpC nodet inh)
O=C1CCC(=O)N1c1cccc(-c2nc3ccccc3o2)c1	AmpC nodet inh 3.98µM[single pt active]
CCOc1ccc(C2CC(c3ccccc3C)n3nc(N)nc3N2)cc1 (configuration not stated)	none
CSc1nc(-c2ccco2)nn1C(=O)c1ccc(C)cc1	Anthrax LT inh inconclusive, AmpC nodet inh 4µM[single pt active]
NC(=O)c1ccsc1NC(=O)COC(=O)c1ccccc1NCc1ccco1	Anthrax LT inh inconclusive, AmpC nodet inh 5µM
O=C1CCCC=C1[C@@H](O)CCOCc1ccccc1	none (no result: AmpC det inh, Prx2 Sm inh, AmpC nodet inh)
COC(=O)C/C=C\[C@@H](C)[C@@H](/C=N\OCC[C@H]1C=C[C@H](OC(C)=O)[C@@H](COC(C)=O)O1)NS(=O)(=O)c1ccc(C)cc1	none (no result: AmpC det inh, Prx2 Sm inh, AmpC nodet inh)
Cc1nc2cnc(N(C)C)nc2n(C)c1=O	Anthrax LT inh inconclusive
O=S(=O)(c1ccccc1)N1CCC2(CCCN(c3ccccn3)C2)CC1	Anthrax LT inh inconclusive
O=C(Cn1ncc2c(=O)oc3ccccc3c21)N1CCC(N2CCCCC2)CC1	AmpC nodet inh 3.2µM[single pt active]
CCOC(=O)N1CCN(S(=O)(=O)c2ccc3c(c2)oc(=O)n3C)CC1	none (no result: Anthrax LT inh)
c1ccc(-c2nc(N3CCCCCC3)c3ccccc3n2)nc1	Anthrax LT inh inconclusive (no result: Prx2 Sm inh)
O=C(Cn1ncc2c(=O)oc3ccccc3c21)N1CCCN(Cc2ccccc2F)C1	AmpC nodet inh 3.98µM[single pt active]
CCOC(=O)C1CCCN(c2c(N3CCN(c4ccccn4)CC3)c(=O)c2=O)C1 (configuration not stated)	AmpC nodet inh 4µM[single pt active]
CCCN1CCN(C(=O)C2CCN(S(=O)(=O)c3ccc4c(c3)oc(=O)n4C)CC2)CC1	Anthrax LT inh inconclusive, AmpC nodet inh 3.98µM[single pt active]
c1cncc(-c2cncnc2NC2CCNCC2)c1	none
COc1ccc2c3c([nH]c2c1)C(C)=NCC3	Anthrax LT inh inconclusive
O=C(Cn1ncc2c(=O)oc3ccccc3c21)NCCN1CCN(c2ccccc2F)CC1	AmpC nodet inh 3.98µM[single pt active]
CC1CC(C)CN(CCCNC(=O)Cn2ncc3c(=O)oc4ccccc4c32)C1 (configuration not stated)	AmpC nodet inh 3.16µM[single pt active]
COC(=O)[C@H]1[C@@H](c2ccccc2)[C@@]2(c3ccccc3)Oc3ccccc3[C@@]1(O)[C@@H]2O	none (no result: AmpC det inh, Prx2 Sm inh, AmpC nodet inh)
Cc1noc(NS(=O)(=O)c2ccc(NC(=O)COc3ccc(Cl)cc3Cl)cc2)c1C	Anthrax LT inh inconclusive, AmpC nodet inh 6.31µM (no result: Prx2 Sm inh)
CC1CCN(CC(=O)N2c3ccccc3Sc3cc4ccccc4cc32)CC1	none
CCCn1c(-c2ccc(F)cc2)nc2c(NCCCN(CCO)CCO)nc(C)nc21	none (no result: Prx2 Sm inh)
Cc1noc(NS(=O)(=O)c2ccc(NC(=O)CCn3c(=O)oc4ccccc43)cc2)c1C	Prx2 Sm inh inconclusive
O=C(c1ccccc1C(=O)N1CCN(c2ccccc2F)CC1)N1CCN(c2ccccc2F)CC1	none (no result: Prx2 Sm inh)
O=C(NCc1ccc2c(c1)OCO2)Oc1ccccc1	AmpC nodet inh 3.98µM[single pt active]
CCCCN(CC)CCNc1c(NC2CCN(C(=O)OCC)CC2)c(=O)c1=O	AmpC nodet inh 4µM[single pt active]
CCOc1ccc(NC(=O)CN2C(=O)COc3ccc(Cl)cc32)cc1	Anthrax LT inh inconclusive, AmpC nodet inh 4µM[single pt active]
COC(=O)CN1C(=O)COc2ccc(Cl)cc21	AmpC nodet inh 4µM[single pt active]
Cc1ccc(S(=O)(=O)CC(=O)Nc2ccc(S(=O)(=O)Nc3onc(C)c3C)cc2)cc1	none
